Consider 43 compounds from PubChem BioAssay AID1210 (NMMLSC, 2008).

Active and inactive are the calls of the source.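 The calls were made as follows: active = blocks over 70% of labeled estradiol binding at 10 µM, or over a set limit at 100 nM; inactive = the rest.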

This experiment deals with Estrogen receptor beta (Homo sapiens) (UniProt Q92731). As to the kind of experiment: ERbeta ligand binders by competition, primary screen, cell-based, Cos7 ERbeta-GFP, flow cytometry (AID 1210).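 Also: 0% = DMSO vehicle wells and 100% = complete loss of labeled estradiol signal.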 To be noted: fluorescent estrogen binding, stronger effect = higher value.
Sequence of Estrogen receptor beta (Homo sapiens) (Q92731 whole entry, looked up): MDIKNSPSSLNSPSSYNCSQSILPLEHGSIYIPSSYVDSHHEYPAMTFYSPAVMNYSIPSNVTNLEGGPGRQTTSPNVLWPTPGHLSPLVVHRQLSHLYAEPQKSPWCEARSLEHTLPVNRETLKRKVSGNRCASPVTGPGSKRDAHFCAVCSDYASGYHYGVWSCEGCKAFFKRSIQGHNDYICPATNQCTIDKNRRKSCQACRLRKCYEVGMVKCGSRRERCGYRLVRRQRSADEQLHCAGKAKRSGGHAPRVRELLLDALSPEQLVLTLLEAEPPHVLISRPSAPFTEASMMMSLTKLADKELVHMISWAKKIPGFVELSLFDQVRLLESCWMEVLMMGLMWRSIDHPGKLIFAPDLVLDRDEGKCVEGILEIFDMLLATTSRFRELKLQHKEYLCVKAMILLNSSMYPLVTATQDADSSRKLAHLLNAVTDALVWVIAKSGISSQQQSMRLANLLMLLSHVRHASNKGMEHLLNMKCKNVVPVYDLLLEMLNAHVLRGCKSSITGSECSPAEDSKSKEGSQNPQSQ
[1] abbreviates: ligand binding inhibition, at 0.1 µM.

For orientation: inhibition means how much of the control response was suppressed. With `Cc1nn(-c2ccccc2)c(/N=C/c2ccc(O)cc2)c1-c1ccccc1`, the inhibition is 78% (active) (at 10 µM) and 44% under setting [1].
`Oc1ccc(N=Cc2ccc(O)c(O)c2)cc1`: the inhibition (at 10 µM) was 34% (inactive) and the inhibition under setting [1] worked out at 20%.
For `O=C(CSc1nnnn1-c1ccccc1)Nc1nsc(-c2ccc(Cl)cc2)n1` the same measures were 36% (inactive) and 21%.
In the case of `O=Cc1cn(-c2ccccc2)nc1-c1cc2c(ccc3ccccc32)oc1=O`, the inhibition runs as follows: (at 10 µM) 39% (active); under setting [1], 81%.
The like results for `COc1ccc(N=Cc2sc(O)c3ccccc23)cc1` were, in that order, 47% (inactive) and 22%.
For `Nc1ccc2nc(-c3cccnc3)[nH]c2c1` the same measures were 50% (inactive) and 20%.
`Oc1ccc(C2=Nn3c(nnc3-c3ccco3)SC2)cc1O`: the inhibition was 32% (inactive) (at 10 µM) and 1% under setting [1].
For `COc1ccc(N2Cc3cccc(C(=O)O)c3C2=O)cc1`, the inhibition runs as follows: (at 10 µM) 42% (inactive); under setting [1], 32%.
Regarding `C=C1C2C[C@H](O)C(C)(C)[C@@]2(O)[C@H](O)C[C@]23C[C@@](C)(O)[C@H](CC[C@H]12)[C@H]3O` (stereo partly specified), the inhibition is, setting by setting: (at 10 µM) 70% (inactive); under setting [1], 1%.
For `c1ccc(-c2nnc3sc(Cc4cccs4)nn23)cc1` the same measures were 18% (inactive) and 20%.
As to `Cc1nnc(Oc2ccccc2F)c2ccccc12`, the inhibition reads like this: (at 10 µM) 47% (inactive); under setting [1], 38%.
As to `C1CCC(c2nn3c(-c4n[nH]c5c4CCC5)nnc3s2)CC1`, the inhibition is, setting by setting: (at 10 µM) 61% (inactive); under setting [1], 19%.
`Cc1sc2ncnc(SCC(=O)NC(=O)NCc3ccco3)c2c1C`: the inhibition is 47% (inactive) (at 10 µM) and 14% under setting [1].
The like results for `O=C(Cc1coc2cc3c(cc12)CCC3)OCc1cc(=O)n2c(n1)sc1ccccc12` were, in that order, 56% (inactive) and 14%.
For `CC(=O)NC12CC3CC(C1)CC(C(=O)OCC(=O)Nc1ncc(Cl)c(C)c1Cl)(C3)C2` the same measures were 12% (inactive) and 3%.
As to `Oc1ccccc1C1=Nc2ccccc2N=C(c2cccs2)C1`, the inhibition (at 10 µM) was 19% (inactive) and the inhibition under setting [1] was 17%.
As to `Cc1ccc2c(c1)c(=O)c1c3n2CCN(C(=O)CCl)C3CC1` (stereo unspecified), the inhibition is 37% (inactive) (at 10 µM) and 33% under setting [1].
For the compound `CCOC(=O)c1c(/N=C/c2ccc(O)cc2O)sc2c1CCC2`, the inhibition is, setting by setting: (at 10 µM) 33% (inactive); under setting [1], 22%.
`NC(=O)c1oc2ccccc2c1NC(=O)c1nc2ccccc2s1`: the inhibition is 39% (inactive) (at 10 µM) and 10% under setting [1].
As to `COc1ccc(C2Nc3ccccc3C(=O)N2c2ccccc2)cc1COc1ccccn1` (stereo unspecified), the inhibition runs as follows: (at 10 µM) 18% (inactive); under setting [1], 17%.
On to `CCCCCc1nnc(NC(=O)Cc2cccs2)s1`, for which the inhibition is 18% (inactive) (at 10 µM) and 5% under setting [1].
`CCOc1[nH]c(/N=C/c2ccco2)c(C#N)c1C#N`: the inhibition (at 10 µM) was 35% (inactive) and the inhibition under setting [1] is 15%.
For `O=S(=O)(c1cccc(-c2cn3cccnc3n2)c1)N1CCCCCC1` the same measures were 14% (inactive) and 17%.
As for `Cn1ccnc1SCC(=O)Nc1ccc2nc(SCC(=O)NC3CC3)sc2c1`, the inhibition was 46% (inactive) (at 10 µM) and 38% under setting [1].
With `NC(=O)c1c(NC(=O)c2cc3ccccc3o2)sc2c1CCC2`, the inhibition by setting is: (at 10 µM) 18% (inactive); under setting [1], 54%.
As for `O=C(COC(=O)CN1C(=O)c2ccccc2C1=O)Nc1ncc(Cl)cc1Cl`, the inhibition is, setting by setting: (at 10 µM) 33% (inactive); under setting [1], 16%.
The like results for `Cc1ccc(-c2n[nH]c(=S)n2/N=C/C=C\c2ccccc2[N+](=O)[O-])cc1` were, in that order, 74% (active) and 4%.
Turning to `Oc1ccc(-c2[nH]nc(-c3ccccc3)c2-c2nc3ccccc3[nH]2)cc1`, the inhibition is 33% (inactive) (at 10 µM) and 21% under setting [1].
With `COc1cc(/C=C2\OC(=O)c3c(OC)cccc32)ccc1O`, the inhibition was 55% (inactive) (at 10 µM) and 28% under setting [1].
`Cc1ccc(S(=O)(=O)N2CCCCC2)cc1C(=O)Nc1ncn[nH]1`: the inhibition is 13% (inactive) (at 10 µM) and 23% under setting [1].
For `O=C(Cc1ccccc1)Nc1ccc2oc(-c3cccnc3)nc2c1` the same measures were 65% (inactive) and 20%.
As for `CCOC(=O)c1c(C)oc2c1c(C=NC1CCS(=O)(=O)C1)c(O)c1ccccc12` (stereo unspecified), the inhibition is 38% (inactive) (at 10 µM) and 11% under setting [1].
In the case of `O=C1C=CC(O)(c2cc(=O)c3c(O)cc(O)cc3o2)C=C1`, the inhibition by setting is: (at 10 µM) 29% (inactive); under setting [1], 8%.
With `CN(c1ccccc1C(=O)O)S(=O)(=O)c1ccc2c3c(cccc13)C(=O)N2`, the inhibition is 0% (inactive) (at 10 µM) and 6% under setting [1].
As for `Brc1cc2c(cc1C1Nc3ccccc3C3C=CCC31)OCO2` (stereo unspecified), the inhibition by setting is: (at 10 µM) 20% (inactive); under setting [1], 25%.
As to `CCOc1ccc(CC2S/C(=N/c3ccccn3)NC2=O)cc1` (stereo unspecified), the inhibition runs as follows: (at 10 µM) 16% (inactive); under setting [1], 15%.
`Nc1ccc2nc(-c3ccc(Cl)cc3)[nH]c2c1`: the inhibition reads like this: (at 10 µM) 42% (inactive); under setting [1], 16%.
On to `O=C(Oc1ccc2c(c1)OCO2)c1cc2c(s1)CCC2`, for which the inhibition is 52% (inactive) (at 10 µM) and 48% under setting [1].
As for `Cc1cc(NC(=O)CSc2cn(CCNC(=O)c3ccc(Cl)cc3)c3ccccc23)no1`, the inhibition (at 10 µM) was 11% (inactive) and the inhibition under setting [1] was 31%.
For `COc1ccc2c(c1)[nH]c1c(=O)n(N)cnc12` the same measures were 4% (inactive) and 30%.
For `O=C(COC(=O)c1ccccc1)NCc1ccco1` the same measures were 67% (inactive) and 16%.
Consider `Cc1ccccc1OCC1Cc2c(nc(N)c(C#N)c2N)O1` (stereo unspecified), for which the inhibition was 25% (inactive) (at 10 µM) and 11% under setting [1].
For `CC1Cc2ccccc2N1C(=O)CSc1nnc(-c2ccc(S(=O)(=O)N3CCCC3)cc2)o1` (stereo unspecified), the inhibition by setting is: (at 10 µM) 54% (inactive); under setting [1], 19%.
